# Most compounds without a hit are left out; they make up all but 10% or so of the library.
# CtBP-E1A blk: qHTS Assay for Inhibitors of the CtBP/E1A Interaction; CtBP / adenovirus E1A interaction (AlphaScreen); AlphaScreen GST-E1A/His-CtBP binding, 1536-well; hits give low values; activity change, % (concentration not given with the values); 340,000 tested, 0.49% active; in the data active = activity change below about -65%; inconclusive = mostly about -30% to -63%
#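 In 5 uL wells, 23 nL compound meets equimolar GST-E1A and His-CtBP (5X stock 125 nM each) for 2 h, 37 °C. Beads (5X, 50 ug/mL) then 1 h, 37 °C, dark.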
# G9a inh: qHTS Assay for Inhibitors of Histone Lysine Methyltransferase G9a. Histone-lysine N-methyltransferase EHMT2 (Homo sapiens), Q96KQ7. Potency, µM (series often up to 102 µM), actives largely listed as inhibitors. AID 504332, 2011. G9a H3K9 monomethylation, AlphaScreen, 2 h. 350,000 tested, 8.8% active; also: nearly all actives have a fitted effect of over 75% in size
#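 AlphaScreen read-out: biotin-H3K9 peptide (500 nM) methylation by 20 nM enzyme with 20 uM SAM, 2 h at room temperature after 15 min compound preincubation; anti-monomethyl H3K9 antibody plus donor/acceptor beads, 10 min dark.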
# JMJD2A Tudor: qHTS Assay for Inhibitors of JMJD2A-Tudor Domain | Lysine-specific demethylase 4A (Homo sapiens), O75164 | AlphaScreen JMJD2A-Tudor / H3K4me3 peptide binding | Potency, µM (highest dose often 114 µM), most hits filed as inhibitors | 390,000 tested, 4.4% active; also: nearly all actives have a fitted effect of over 50% in size
# BAZ2B inh: qHTS Assay for Inhibitors of BAZ2B; AID 504333, 2011; 360,000 tested, 4.4% active; AlphaScreen BAZ2B-H3K14Ac peptide displacement; Potency, µM (doses to about 114 µM), actives largely listed as inhibitors; Bromodomain adjacent to zinc finger domain protein 2B (Homo sapiens), Q9UIF8; also: nearly all actives have a fitted effect of over 60% in size
#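 Protein-peptide AlphaScreen: BAZ2B 50 nM, b-H3K14Ac 50 nM, 1x PBS pH 7.4 + 0.01% Tween-20. Preincubation 30 min RT; cpd 30 min RT (top 110 uM); beads 20 min RT, light-protected.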
# Six1-Eya2 blk: qHTS Assay for Inhibitors of the Six1/Eya2 Interaction; Homeobox protein SIX1 (Homo sapiens) + Protein phosphatase EYA2 (Homo sapiens), …; AlphaScreen GST-Six1/His-Eya2 binding, biochemical; hits give low values; activity change, % (no concentration beside the values); 360,000 tested, 0.56% active; in the data active = activity change below about -65%; inconclusive = mostly about -30% to -63%
#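 AlphaScreen with GST-Six1 and His-Eya2 (5X mix: 250 nM and 500 nM), glutathione donor and nickel acceptor beads; buffer 50 mM Tris pH 8.0, 300 mM NaCl, 1 mM TCEP; 1 h at 37 C in the dark.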
# HP1b binding inh: HTS for Inhibitors of HP1-beta Chromodomain Interactions with Methylated Histone Tails; Chromobox protein homolog 1 (Homo sapiens), P83916; AlphaScreen HP1-beta / biotin-H3K9me3 peptide binding; Potency, µM (doses to about 114 µM), actives largely listed as inhibitors; 390,000 tested, 0.56% active; also: nearly all actives have a fitted effect of over 70% in size
#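 AlphaScreen: HP1-beta (50 nM) preformed 30 min with biotin-H3(1-18)K9me3 peptide (50 nM) in PBS pH 7.4, 0.01% Tween-20. Compound added for 30 min at RT, then streptavidin donor/nickel chelate acceptor beads (10 ug/mL) for 30 min.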
# Numbers stand for hits; n = inactive; u = inconclusive; x = no result shown; ! = not active in a repeat; [ ] = dose if it differs, or a comment. Unless noted, calls follow the shape of the dose curve; as a rule, active = well fitted inhibition curve with a large enough effect; inconclusive = small, poorly fitted or top-dose-only effect; inactive = no such curve, though single readings can be large or run the other way.
SMILES,CtBP-E1A blk,G9a inh,JMJD2A Tudor,BAZ2B inh,Six1-Eya2 blk,HP1b binding inh
CCOc1ccc(CCNC(=O)CCCc2nnc3n(CC)c(=O)c4sccc4n23)cc1,x,n,n,n,x,n
O=C1/C(=C/c2ccccc2Cl)SC(=S)N1CCCC(=O)N(CCO)c1ccccc1,n,20µM,8.9µM,3.2µM,n,n
O=Cc1ccc2oc3nc4n(c(=O)c3c(=O)c2c1)CCCS4,u,u,u,56µM,u,u
CCOC(=O)c1sc(NC(=O)C2CCCO2)c(C(=O)OCC)c1C (stereo not drawn),x,n[12.7 µM],x,56µM,x,x
CC(C)(C)NC(=O)C(c1ccncc1)N(Cc1ccc(F)cc1)C(=O)c1ccc(-c2ccccc2)[nH]1 (stereo not drawn),n,28µM,u,u,n,n
Cc1csc(NC(=O)CSc2ccccc2F)n1,n,n,n,n,n,n
CC(=O)c1ccc(N2CCN(CC(=O)Nc3ccc(N4CCOCC4)cc3)CC2)cc1,x,n,x,n,x,x
CC(=Nc1ccccc1)C1=C(O)CC(C)(C)CC1=O,n,n,n,n,n,n
CCCCCCCN1CCC(=O)N(CCO)CC1,n,n,n,n,n,n
CC(=O)N1CCc2cc(S(=O)(=O)CCC(=O)Nc3ccc(Cl)cc3F)ccc21,n,71µM,n,n,n,n
CCCn1c2ccc(C)cc2c2nnc(SCCN3CCCCC3)nc21,n,8.9µM,n,n,n,n
NC(=O)CC1NC(=O)c2cc([N+](=O)[O-])cc(I)c2OCCC(C(N)=O)NC(=O)[C@@H]2CCCN2C1=O (stereo partly drawn),n,79.4µM,n,n,n,n
COc1ccccc1NC(=O)/C(C#N)=C/C=C/c1ccco1,n,n,n,n,n,n
CC[n+]1c(-c2ccccc2)csc1Nc1c(C)n(C)n(-c2ccccc2)c1=O,n,u,n,u,n,n
Cc1ccc(S(=O)(=O)c2cc(Nc3ccccc3)ccc2O)cc1,n,n[2.33 µM],u,50µM,n,n
O=C(CC(c1ccccc1)c1ccccc1)Nc1ccc(Cl)cn1,n,n,n,n,n,n
CCc1ccc(C2CC(=O)c3c([nH]c(C(=O)OCC4CCCCC4)c3C)C2)cc1 (stereo not drawn),x,n,n,n,x,n
Cc1cccc(C)c1OCC(=O)N/N=C/C=C/c1ccco1,n,32µM,n,n,n,n
O=C(COc1ncnc2scc(-c3ccc(F)cc3)c12)NCc1ccco1,n,x,n,n,n,n
CCn1c(COc2cccc(C)c2)nnc1SCC(=O)NC1CCCC1,n,n,u,n,n,n
Cc1c(C(=O)O)sc2nc(CSc3nnc(-c4ccc(F)cc4)n3C)[nH]c(=O)c12,n,35µM,u,u,n,n
O=C(C1COc2ccccc2O1)N(Cc1cccnc1)c1nc2ccc(F)cc2s1 (stereo not drawn),x,n,n,n,x,n
CC(/C=N/NC(=O)Cc1cccn1C)=C\c1ccco1,n,11µM,u,u,n,n
CN(C)c1ccc(/C=N/N2C(=O)c3ccccc3C2=O)cc1,n,n,n,n,n,n
C=CCn1c(SCC(=O)c2c(C)[nH]c3ccccc23)nnc1-c1ccncc1,x,50µM,n[11.4 µM],n,n,n
SMILES,CtBP-E1A blk,G9a inh,JMJD2A Tudor,BAZ2B inh,Six1-Eya2 blk,HP1b binding inh
COc1ccc(N2CCN(C(=O)c3cc4c(s3)-c3ccccc3OC4)CC2)cc1,n,n,n,n,n,n
CC1(C(=O)NCc2cccs2)CCN1CCc1ccccc1 (stereo not drawn),n,x,x,x,n,x
CC(C)C(NC(N)=O)C(=O)NC1CCCCC1 (stereo not drawn),x,n,x,n,x,x
COc1ccc(CCNCC(=O)Nc2c(C)cc(C)cc2C)cc1OC,n,x,n,n,n,n
CC(=N\NC(=O)c1ccc([N+](=O)[O-])cc1)/C(=N/O)C(=O)Nc1ccccc1,n,x,n,50µM,n,n
Cc1ccc(S(=O)(=O)c2c(C)cc(C)nc2Cl)c(C)c1,n,n,n,n,n,n
COc1cccc(/C=C2\C(=O)C(=O)c3ccccc32)c1,n,50µM,u,u,n,n
S=c1[nH]nc(COc2cccc3ccccc23)n1Cc1ccccc1,n,n,n,n,n,n
COc1cccc(NC(=O)c2nc(S(C)(=O)=O)ncc2Cl)c1,-90,35µM,n,n,n,n
COc1ccc(C(=O)N/N=C/c2cccc3cccnc23)cc1,-93,n[12.7 µM],56µM,20µM,-90,n
CCOc1ccc(C2CC(=O)NC(SCC(=O)OC)=C2C#N)cc1 (stereo not drawn),n,71µM,n,n,n,n
O=[N+]([O-])c1cc2cccnc2c2ncccc12,x,x,79µM,22µM,u,n
CCOCCCNC(=S)N1CCC(C(=O)c2ccc(C)cc2)CC1,n,n,n,n,n,n
Cc1nc(Cc2nnc(SCC(=O)N3CCN(c4ccccc4)CC3)o2)cs1,n,45µM,n,n,n,n
C/C=C/c1ccc(OCC(O)CN(C)Cc2ccc(SC)cc2)c(OC)c1 (stereo not drawn),x,71µM,4µM,50µM,n,u
Nc1ccc(S(=O)(=O)NNC(=O)C(=O)NNc2ccccn2)cc1,-68.5,n,n,u,-92.6,n
COc1cccc(C2C(C#N)=C(N)Oc3cc(C)n(Cc4ccco4)c(=O)c32)c1 (stereo not drawn),n,50µM,n,n,n,n
COc1cc(-c2noc(-c3cccc(Cl)c3)n2)cc(OC)c1OC,n,n,n,n,n,n
COc1ccc(S(=O)(=O)N2CCN(Cc3ccccc3)CC2)cc1,n,n,n,n,n,n
O=C(C1CCN(S(=O)(=O)c2ccccc2)CC1)N1CCN(Cc2ccc3c(c2)OCO3)CC1,n,n,n,n,n,n
CCOC(=O)c1ccc(NC(=O)c2c(C)oc3nc(C)nc(N4CCCC4)c23)cc1,x,n,n,n,x,n
CC(C)CC(=O)Nc1nnc(SCc2cc(=O)n3ccccc3n2)s1,x,n,n,n,x,n
CCn1c(CSCc2ccc(C)cc2)n[nH]c1=S,x,x,32µM,u,n,n
C(=N\Nc1ncnc2nc[nH]c12)/c1cccs1,u,n,u,50µM,u,n
COc1ccccc1N1CCN(S(=O)(=O)c2c(C)sc3ncn(CC(=O)Nc4ccccc4F)c(=O)c23)CC1,x,n,n,n,x,n
N#Cc1nc(Nc2cc(Cl)cc(Cl)c2)nc(NC2CCCC2)n1,x,x,n,x,x,x
O=C(Nc1ccc(-n2cccn2)cc1)C1CCN(Cc2ccccn2)CC1,n,35.5µM,22.4µM,u,n,n
c1ccc(OCc2nn3c(-c4ccco4)nnc3s2)cc1,n,50µM,n,n,n,n

# High-throughput results: PubChem, National Center for Advancing Translational Sciences (NCATS)
